Experimental data as given in PubChem BioAssay.
Active and inactive are the calls of the source.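 Rule for the calls, unless noted: active = inhibition of the reporter signal at or above 50%; inactive = inhibition below 50%.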 Where a SMILES comes first, the peptide text is derived from it. The star is where a group is joined. Boc = CC(C)(C)OC(=O)*

How the values were obtained:
[1] = inhibitors of TNFa-induced NFkB p65 translocation, primary screen, imaging, HUVEC, MLSMR starter and 10KST1 sets (AID 438;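 active = inhibition above 20% together with a positive visual image hit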;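 note: compound added about 3h40 before a 20 min TNFalpha stimulation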;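 for inhibition: signal is the nuclear over cytoplasmic p65 intensity ratio per well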); conditions: HUVEC TNFa-induced p65 nuclear translocation; cell count: measured here: nuclei count (cytotoxicity indicator), at 2.08 µM; inhibition: at 2 µM, stronger effect = higher value, 0% TNFa-plus-vehicle, 100% no-TNFa wells
[2] = inhibitors of mutant huntingtin aggregation, primary screen, imaging, exon1htt(103Q)mCFP cells, high-content imaging (AID 483;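 active = visual image review flags a hit and inhibition of aggregation exceeds 20%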;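 note: compound exposure lasted 3 days before fixation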;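 for nuclei count: percent of the per-plate median nuclei count of sample wells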); conditions: exon1htt(103Q)mCFP cell line, aggregate imaging, at 2 µM; inhibition of aggregation: stronger effect = higher value; nuclei count: measured here: cell count, toxicity
[3] = inhibitors of E-selectin induction by TNFa, primary screen, imaging, HUVEC, immunofluorescence, MLSMR starter and 10KST1 sets (AID 487;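 active = visually confirmed hit in the image check and inhibition above 20%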;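 for inhibition: signal is fraction of cell area covered by stained E-selectin grains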;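 for nuclei count: 100% = median nuclei count of all wells on the same plate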); conditions: HUVEC TNFalpha-induced E-selectin immunofluorescence imaging, at 2 µM; inhibition: stronger effect = higher value; nuclei count: measured here: cell number, toxicity
[4] = biological target: Voltage-gated potassium channel subunit beta-2 (Rattus norvegicus) (UniProt P62483); assay: KvBeta enzyme negative modulators, primary screen, biochemical, NADPH fluorescence (AID 622;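 active = fluorescence slope higher than the sample average by over 3 SD, cut at about -0.22 in these data, passing the limit was not always enough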;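 note: slope of raw intensity against log time taken from 70 to 1610 s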); conditions: recombinant KvBeta, 4-cyanobenzaldehyde reduction, at 10 µM, stronger effect = higher value
[5] = biological target: Voltage-gated potassium channel subunit beta-2 (Rattus norvegicus) (UniProt P62483); assay: KvBeta positive modulators, primary screen, biochemical, NADPH fluorescence (AID 623;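 active = NADPH fluorescence slope more negative than the mean of all samples by about 3 SD, 99.7% confidence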;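 note: fluorescence intensity change per second fitted from 20 to 320 s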); conditions: Recombinant KvBeta, NADPH fluorescence decrease slope, 10 min; at 10 µM; stronger effect = lower value
[6] = biological target: Alpha-2C adrenergic receptor (Homo sapiens) (UniProt P18825); assay: modulators of alpha2C/GIRK thallium flux, primary screen, cell-based, HEK293 alpha2C/GIRK1/2 (AID 624;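 active = fluorescence slope after compound addition differing from the mean of all screened samples at 99.7% confidence, in either direction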;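 note: slope of fluorescence ratio to pre-addition baseline per second over 15 to 24 s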); conditions: thallium flux BTC fluorescence, at 10 µM, actives lie on both sides
[7] = inhibitors of Sendai virus-induced IRF3 signaling, primary screen, TLR/RLR signaling modifier project, cell-based, Sendai virus stimulus, luciferase, 10K MLSCN set (AID 602276;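 active = inhibition at or above 50% at 10 µM; inactive = inhibition below 50%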;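 note: firefly luciferase from ISG56 promoter only with Renilla not read in this screen; 0% = Sendai virus plus DMSO and 100% = medium plus DMSO without virus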); conditions: HEK293 RL24 IRF3 luciferase reporter, at 10 µM, stronger effect = higher value
[8] = inhibitors of poly I:C-induced TLR3 signaling, primary screen, cell-based, poly I:C stimulus, luciferase, 10K MLSCN set (AID 602277); conditions: HEK293-TLR3 RL24 IRF3 luciferase reporter, at 10 µM, stronger effect = higher value

Voltage-gated potassium channel subunit beta-2 (Rattus norvegicus), sequence (P62483 whole entry, looked up): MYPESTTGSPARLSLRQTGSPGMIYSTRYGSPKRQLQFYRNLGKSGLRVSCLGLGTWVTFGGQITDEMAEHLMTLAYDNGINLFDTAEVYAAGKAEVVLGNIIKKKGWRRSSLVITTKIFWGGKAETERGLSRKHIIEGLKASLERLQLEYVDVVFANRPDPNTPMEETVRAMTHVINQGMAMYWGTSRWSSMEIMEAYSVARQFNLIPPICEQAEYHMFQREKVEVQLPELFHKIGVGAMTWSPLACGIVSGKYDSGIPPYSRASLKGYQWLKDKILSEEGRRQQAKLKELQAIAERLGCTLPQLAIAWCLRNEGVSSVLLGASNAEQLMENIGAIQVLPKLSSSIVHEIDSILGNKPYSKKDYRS
Alpha-2C adrenergic receptor (Homo sapiens), sequence (P18825 whole entry, looked up): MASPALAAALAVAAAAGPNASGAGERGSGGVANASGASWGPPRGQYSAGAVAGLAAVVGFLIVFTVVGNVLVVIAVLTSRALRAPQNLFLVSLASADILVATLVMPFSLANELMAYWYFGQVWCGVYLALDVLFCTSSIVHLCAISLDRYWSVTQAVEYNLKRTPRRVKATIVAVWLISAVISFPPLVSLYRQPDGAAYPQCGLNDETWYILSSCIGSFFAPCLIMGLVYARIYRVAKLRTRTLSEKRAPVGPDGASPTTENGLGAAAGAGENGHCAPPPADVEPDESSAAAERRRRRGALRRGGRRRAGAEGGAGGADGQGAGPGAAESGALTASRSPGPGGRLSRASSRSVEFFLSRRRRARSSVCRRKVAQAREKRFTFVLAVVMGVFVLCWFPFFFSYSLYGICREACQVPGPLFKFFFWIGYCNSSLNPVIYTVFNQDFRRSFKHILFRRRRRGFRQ

| Structure (SMILES) | cell count [1] | inhibition [1] | inhibition of aggregation [2] | nuclei count [2] [%] | inhibition [3] | nuclei count [3] [%] | fluorescence slope [4] | NADPH fluorescence slope [5] | slope [6] | inhibition [7] | inhibition [8] |
| --- | --- | --- | --- | --- | --- | --- | --- | --- | --- | --- | --- |
| O=C(Nc1ccc(N2CCN(Cc3ccccc3Cl)CC2)cc1)c1cccnc1 | 630 | -4.2% (inactive) | 15.2% (inactive) | 65.6 | -27% (inactive) | 102 | -0.478 (inactive) | 1.4e-05 (inactive) | 0.00649 (inactive) | -23.5% (inactive) | -14.5% (inactive) |
| Cc1c(NC(=O)C2CCCCN2S(=O)(=O)c2ccc(Cl)cc2)c(=O)n(-c2ccccc2)n1C (configuration not stated) | 699 | -4.2% (inactive) | -14.5% (inactive) | 112 | 2% (inactive) | 109 | -0.604 (inactive) | 1.8e-05 (inactive) | 0.00694 (inactive) | 9.42% (inactive) | -3.63% (inactive) |
| CCOC(=O)c1cccnc1SCC(=O)NC(C)CC (configuration not stated) | 689 | -22.4% (inactive) | 23.4% (inactive) | 99.8 | -54.6% (inactive) | 119 | -0.469 (inactive) | -0.0001 (inactive) | 0.006 (inactive) | 7.9% (inactive) | 17.7% (inactive) |
| CCOc1ccc(Cn2nnc(C(=O)NCc3ccc(OC)cc3)c2N)cc1 | 509 | -1.3% (inactive) | 15.4% (inactive) | 72.5 | -22.4% (inactive) | 100 | -0.536 (inactive) | -2.2e-06 (inactive) | 0.00681 (inactive) | 17.5% (inactive) | 30.1% (inactive) |
| CCOC(=O)c1cc2c(=O)n3cccc(C)c3nc2n(CC2CCCO2)c1=NC(C)=O (configuration not stated) | 435 | 28.2% (inactive) | -1.4% (inactive) | 117 | -17.2% (inactive) | 114 | -0.295 (inactive) | -2.5e-05 (inactive) | 0.00401 (inactive) | 3.59% (inactive) | 8.19% (inactive) |
| CCOC(=O)CNC(=O)CSc1nc(N)cc(N)n1 | 434 | 5.1% (inactive) | -0.1% (inactive) | 106 | -62.6% (inactive) | 108 | -0.385 (inactive) | 2.9e-05 (inactive) | 0.00537 (inactive) | 1.91% (inactive) | 8.68% (inactive) |
| COc1ccc(N2C(=O)C(Cl)=C(N3CCCC3)C2=O)cc1 | 446 | 10.1% (inactive) | -0.8% (inactive) | 101 | 25.6% (inactive) | 100 | -0.29 (inactive) | -4.2e-05 (inactive) | 0.00536 (inactive) | -5.83% (inactive) | -8.61% (inactive) |
| CN1CCc2c(sc3c2c(=O)n(-c2cccc(Cl)c2)c2nncn32)C1 | 579 | 13.9% (inactive) | 5.9% (inactive) | 112 | 37.3% (inactive) | 105 | -0.513 (inactive) | -3.5e-05 (inactive) | 0.00609 (inactive) | -7.55% (inactive) | 11.7% (inactive) |
| CCOC(=O)Cn1c(CN(C)Cc2ccccc2)nc2c1c(=O)n(C)c(=O)n2C | 241 | 6.8% (inactive) | 6.2% (inactive) | 92.6 | 26.4% (inactive) | 94.7 | -0.278 (inactive) | -3.7e-05 (inactive) | 0.00521 (inactive) | 13.2% (inactive) | 10.8% (inactive) |
| Cc1nc(NC(=O)c2ccccc2)sc1-c1csc(NCc2ccco2)n1 | 301 | -2.4% (inactive) | 0% (inactive) | 121 | -13% (inactive) | 113 | -0.185 (inactive) | -1.9e-05 (inactive) | 0.0038 (inactive) | 5.26% (inactive) | -13.8% (inactive) |
| O=C(c1ccc2c(c1)OCO2)N1CCCN(C(=O)c2ccc3c(c2)OCO3)CC1 | 522 | 5% (inactive) | -1.1% (inactive) | 103 | -123% (inactive) | 106 | -0.417 (inactive) | -0.0001 (inactive) | 0.0056 (inactive) | 15.7% (inactive) | 28.5% (inactive) |
| C=C(Cl)COc1ccc2c(C)cc(=O)oc2c1 | 319 | -6.8% (inactive) | -0.8% (inactive) | 71.6 | -31.6% (inactive) | 101 | -0.587 (inactive) | 3.6e-07 (inactive) | 0.00646 (inactive) | -24.5% (inactive) | -67.7% (inactive) |
| CCOC(=O)c1sc2nc(N3CCCC3)c3c(c2c1N)CC(C)(C)OC3 | 410 | 2.7% (inactive) | -0.3% (inactive) | 105 | -22.4% (inactive) | 103 | -0.302 (inactive) | -1.6e-05 (inactive) | 0.0041 (inactive) | -5.95% (inactive) | 2.54% (inactive) |
| CCCOc1cccc(C(=O)N(Cc2ccco2)C2CCS(=O)(=O)C2)c1 (configuration not stated) | 378 | 1.7% (inactive) | -7.9% (inactive) | 100 | -94.2% (inactive) | 112 | -0.442 (inactive) | -3.3e-05 (inactive) | 0.00536 (inactive) | 2.23% (inactive) | -2.97% (inactive) |
| CCOC(=O)C1=C(c2ccccc2)N2CCN=C2S1 | 507 | -12.1% (inactive) | 18.9% (inactive) | 59 | -12.3% (inactive) | 94.2 | -0.521 (inactive) | -1.6e-06 (inactive) | 0.00413 (inactive) | 1.18% (inactive) | 6.97% (inactive) |
| Cc1cccc(NC(=O)CS(=O)(=O)c2cn(C)c3ccccc23)c1 | 628 | 2.4% (inactive) | 4.8% (inactive) | 99.7 | -12.5% (inactive) | 103 | -0.521 (inactive) | 2.1e-06 (inactive) | 0.00711 (inactive) | 7.93% (inactive) | 22.7% (inactive) |
| CCc1cc(=O)oc2cc(OC(C)=O)cc(OC(C)=O)c12 | 602 | -6% (inactive) | 12.3% (inactive) | 104 | 19.2% (inactive) | 97.5 | -0.0715 (active) | 2.1e-05 (inactive) | 0.00397 (inactive) | 11.6% (inactive) | 14% (inactive) |
| Cc1cc(=O)n2nc(-c3ccccc3)sc2n1 | 563 | -1.1% (inactive) | -4.1% (inactive) | 106 | -70.5% (inactive) | 108 | -0.421 (inactive) | -9.5e-06 (inactive) | 0.00585 (inactive) | -17.6% (inactive) | -64.6% (inactive) |
| COc1nc(OC)nc(N2CCC(C(=O)NCc3cccs3)CC2)n1 | 559 | -15% (inactive) | -22.8% (inactive) | 112 | -1.7% (inactive) | 107 | -0.528 (inactive) | -4.4e-05 (inactive) | 0.00626 (inactive) | -3.8% (inactive) | -2.92% (inactive) |
| Cc1nnc(SCC(=O)Nc2nccs2)s1 | 501 | -10.8% (inactive) | 12.1% (inactive) | 116 | -0.9% (inactive) | 115 | -0.413 (inactive) | -7.7e-05 (inactive) | 0.00513 (inactive) | -7.71% (inactive) | -7.69% (inactive) |
| COC(=O)c1cc2ccsc2n1Cc1nc(-c2ccc(OC)cc2)oc1C | 622 | -17% (inactive) | -22% (inactive) | 120 | -66.3% (inactive) | 109 | -0.347 (inactive) | -2.6e-05 (inactive) | 0.00726 (inactive) | -25.1% (inactive) | -56.7% (inactive) |
| O=C(NC1CCN(Cc2nnnn2CCc2ccccc2)CC1)c1ccccc1F | 744 | 0% (inactive) | -8.8% (inactive) | 99.7 | -44.2% (inactive) | 116 | -0.295 (inactive) | -3.3e-06 (inactive) | 0.00487 (inactive) | 11.5% (inactive) | 27.2% (inactive) |
| CC(C)(C)OC(=O)N1CCCC1C(=O)NC(Cc1ccccc1)C(=O)O (stereo not drawn) (Boc-Pro-Phe-OH; configuration not given here) | 431 | 1% (inactive) | 4.3% (inactive) | 99.5 | 21.6% (inactive) | 101 | -0.607 (inactive) | 1.1e-05 (inactive) | 0.00669 (inactive) | 12.2% (inactive) | 17.2% (inactive) |
| COc1cc(S(=O)(=O)N2CCC(N3CCCCC3)CC2)ccc1-n1cnnn1 | 351 | 6.9% (inactive) | 14.1% (inactive) | 89.1 | -20.4% (inactive) | 102 | -0.593 (inactive) | -7.9e-06 (inactive) | 0.00492 (inactive) | -9.28% (inactive) | 3.24% (inactive) |
| Cc1ccc(NC(=O)C2CCCN(S(=O)(=O)c3cnc[nH]3)C2)c(Br)c1 (configuration not stated) | 601 | 10.1% (inactive) | -33.6% (inactive) | 82.3 | 12.8% (inactive) | 108 | -0.543 (inactive) | -6.4e-05 (inactive) | 0.00566 (inactive) | 3.4% (inactive) | -7.13% (inactive) |
| CCOC(=O)N1CCC(NC(=O)Cn2c3c(c(-c4ccccc4Cl)cc2=O)CCC3)CC1 | 528 | -3.3% (inactive) | 4.5% (inactive) | 98.3 | -105% (inactive) | 120 | -0.54 (inactive) | -2.2e-05 (inactive) | 0.00573 (inactive) | 9.23% (inactive) | 30.1% (inactive) |
| COC(=O)C1(C#N)C(c2ccccc2)C1(C(=O)OC)C(=O)OC (configuration not stated) | 450 | 2.6% (inactive) | -8.3% (inactive) | 103 | -21.2% (inactive) | 118 | -0.522 (inactive) | -2.1e-05 (inactive) | 0.00516 (inactive) | 13.2% (inactive) | 26.1% (inactive) |
